Bioassay records as filed in PubChem BioAssay.
Hits are enriched below; roughly 2.7% of the tested compounds scored in any of these assays.
MPTP block: blocks calcium-induced mitochondrial swelling | isolated mouse mitochondria, Ca2+ swelling absorbance, 30 min | inhibition, % at 10 µM | 1.4% of 360,000 active;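 active means inhibition of 50% or more, scaled per plate between neutral and stimulator controls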;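 further: 0% = DMSO wells given calcium and 100% = 1 mM EGTA wells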
CFTR F508del cor: correctors of CFTR F508del function in bronchial epithelial cells; 0.36% of 350,000 active; AID 720511; CFBE cells, YFP halide quenching; stimulated with forskolin plus potentiator P3; % fluorescence drop versus neutral controls; activity (quench increase), % at 7.58 µM;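 active means mean added fluorescence quench of at least 8% versus neutral control, with both replicates also reaching 8%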;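 further: cells transiently co-express mutant CFTR-F508del with the halide-sensitive YFP; corrector assay measuring rescue of mutant channel to the surface after 24 h compound exposure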
NRP1-CendR mod: NRP-1/CendR interaction modulation; O14786; FAM-RPARPAR peptide binding to NRP-1, fluorescence polarization; inhibition, % at 25 µM; 0.85% of 360,000 active; AID 602438;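 active means inhibition or corrected inhibition above about 18%, plus a signal ratio from 0.5 to 1.5, limit read from the data, passing the limit was not always enough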
SKN-1 inh: inhibitors of C. elegans SKN-1; C. elegans VP596 Pgst-4::GFP/RFP ratio, acrylamide-induced, 24 h; inhibition, % at 21.8 µM; 0.49% of 360,000 active;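 active means interference check ratio from 0.5 to 1.5 plus GFP to RFP signal ratio inhibition reaching or exceeding a fixed threshold, cut at about 30% in these data, passing the limit was not always enough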
ATG4B inhibitor: inhibitors of human ATG4B cysteine protease | Q9Y4P1 | ATG4B cleavage of LC3-PLA2, NBD-HPC fluorescence, 1 h | inhibition, % at 8.33 µM | 0.51% of 340,000 active | AID 504462; in the data active means inhibition above about 40%
Target sequence (Q9Y4P1 whole entry, looked up): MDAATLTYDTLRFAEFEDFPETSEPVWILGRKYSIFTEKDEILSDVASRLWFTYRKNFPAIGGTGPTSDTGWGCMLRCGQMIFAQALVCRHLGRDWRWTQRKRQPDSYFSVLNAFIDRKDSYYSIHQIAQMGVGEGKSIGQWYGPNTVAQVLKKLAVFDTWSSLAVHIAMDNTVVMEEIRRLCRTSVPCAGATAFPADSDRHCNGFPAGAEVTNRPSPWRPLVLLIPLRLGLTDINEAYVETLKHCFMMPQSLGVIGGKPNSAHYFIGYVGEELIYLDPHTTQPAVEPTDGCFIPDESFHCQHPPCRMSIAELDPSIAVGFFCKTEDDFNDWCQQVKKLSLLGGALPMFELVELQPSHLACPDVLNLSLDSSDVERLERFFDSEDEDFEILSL
MPTP counter: membrane potential counter-screen of mitochondrial pore inhibitors; shares compounds with MPTP block; inhibition, % at 10 µM; isolated mitochondria, Rhodamine 123 fluorescence; AID 624504; 78% of 5,000 active; in the data active means inhibition above about 22%;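 further: 0% = DMSO vehicle and 100% = positive control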
MPTP abs DR: dose response confirmation of mitochondrial permeability transition pore inhibitors; shares compounds with MPTP block; isolated mitochondria swelling, absorbance; IC50, µM; 58% of 780 active; AID 651561; in the data active means IC50 below about 20 µM
MPTP cs DR: counter-screen for mitochondrial permeability transition pore inhibitors, dose response | shares compounds with MPTP block | isolated mitochondria counterscreen, fluorescence read-out | IC50, µM | 49% of 780 active | AID 651564; in the data active means IC50 below about 80 µM
Active calls of the source: *; i = inactive; · = no result shown.

SMILES | MPTP block | CFTR F508del cor | NRP1-CendR mod | SKN-1 inh | ATG4B inhibitor | MPTP counter | others
CC(C)C#Cc1cnc2c(c1)C(=O)N([C@@H](C)CO)C[C@@H](C)[C@H](CN(C)C(=O)c1ccccn1)O2 | · | -4 | · | · | · | ·
COc1ccc(CCNc2ccc(N3C(=O)CC(C)C3=O)cc2[N+](=O)[O-])cc1OC (stereo not given) | 96* | 3 | -5 | -2 | 6 | 82*
CN1c2ccc(Br)cc2[C@H]2[C@H](CCN2C(=O)Nc2ccccc2F)[C@H]1CO | · | -2 | · | · | · | ·
OC(CN1CCN(c2cccc(C(F)(F)F)c2)CC1)c1c[nH]c2ccccc12 (stereo not given) | 53* | · | -9 | 3 | -19 | -22 | MPTP abs DR=>100;MPTP cs DR=72*
c1ccc(COc2ccc(OCCCNC3CCCC3)cc2)cc1 | 90* | · | 3 | 8 | -5 | -11 | MPTP abs DR=3.1*;MPTP cs DR=43*
O=C(NCc1ccccc1)c1cccc2c(-c3ccc(F)c(F)c3)coc12 | 2 | · | 0 | 13 | · | ·
CO[C@@H]1CN(C)C(=O)c2cc(NC(=O)C3CCCC3)ccc2OC[C@H](C)N(CCC(F)(F)F)C[C@@H]1C | · | 3 | · | · | · | ·
Cc1cccc(N2CCN(C(=O)CSCc3c(C)noc3C)CC2)c1C | 90* | · | -22 | 7 | 0 | 75*
Nc1cc(Cl)ccc1Oc1ccccc1 | -2 | · | 6 | -4 | 1 | ·
CNCc1ccccc1Sc1cccc2ccccc12 | 93* | · | 6 | 6 | 3 | 20*
COc1ccc(NC(=O)Nc2ccc3c(c2)[C@H]2C[C@@H](CC(=O)NC4CCCCC4)O[C@@H](CO)[C@H]2O3)cc1 | · | 0 | · | · | · | ·
C[C@@H]1CN([C@H](C)CO)S(=O)(=O)c2ccc(C#CC3CC3)cc2O[C@@H]1CN(C)C(=O)C1CCC1 | · | -2 | · | · | · | ·
CCn1c(SCC(=O)Nc2cc(C)on2)nnc1-c1ccncc1 | 0 | · | 2 | 5 | -9 | ·
O=[N+]([O-])/C(C=Nc1ccccc1O)=C\Nc1ccccc1O | 83* | 1 | -5 | -10 | 6 | 0
C[C@@H]1NC(=O)c2cc([N+](=O)[O-])cc(I)c2OCC[C@@H](C(N)=O)NC(=O)[C@H](CCCCN)NC1=O | -3 | · | 4 | 4 | -1 | ·
C#CCNC(=O)C1=C[C@@H](c2cn(C(C)=O)c3ccccc23)[C@H](CCCO)[C@@H](OCC)O1 | · | -2 | · | · | · | ·
O=C(NN=C1CCCCCCC1)c1ccc(F)cc1 | -2 | 1 | -8 | -3 | -6 | ·
Cc1cc(NS(=O)(=O)c2ccc(Nc3nc(-c4ccc(O)cc4)cs3)cc2)no1 | 0 | · | -5 | 6 | -8 | ·
CN(C)S(=O)(=O)c1ccc(-c2csc(N/N=C/c3ccc(O)cc3)n2)cc1 | 58* | -5 | -2 | 2 | 6 | 43*
Cc1noc(C)c1NC(=O)N(C)C[C@@H]1Oc2ccc(NC(=O)Nc3ccccc3)cc2C(=O)N([C@H](C)CO)C[C@H]1C | · | -1 | · | · | · | ·
Cc1ccc2nc(N(CCCN(C)C)C(=O)c3ccc(S(=O)(=O)N4CCc5ccccc5C4)cc3)sc2c1 | 2 | -1 | 10 | 5 | -1 | ·
c1ccc(CN2CCN(c3cnc4ccccc4n3)CC2)cc1 | 2 | 3 | 9 | -32 | -4 | ·
CCOC(=O)C1(CCOc2ccccc2)CCN(Cc2ccc(OC)c(COC)c2)CC1 | 86* | 3 | 2 | 7 | 4 | 74*
O=C1c2cccc3cccc(c23)C(=O)N1CC1CCN(CC(O)COc2ccc3ccccc3c2)CC1 (stereo not given) | 89* | 1 | -7 | 3 | -26 | 99*
Cc1ccc(S(=O)(=O)N2CCCCC2)cc1NC(=O)Nc1ccc(Cl)cc1Cl | 85* | 2 | 3 | 0 | 3 | 29*
SMILES | MPTP block | CFTR F508del cor | NRP1-CendR mod | SKN-1 inh | ATG4B inhibitor | MPTP counter | others
Cn1c(=O)c2[nH]c(CCCCCCCCc3nc4ccccc4[nH]3)nc2n(C)c1=O | 102* | -2 | -11 | 4 | -10 | 94*
Cc1ccccc1CN1CCc2c(OCC(=O)N3CCCc4ccccc43)cccc2C1=O | 8 | · | 0 | 12 | 28 | ·
Cc1noc(C)c1NC(=O)N(C)C[C@H]1Oc2ccc(NC(=O)NC(C)C)cc2CC(=O)N([C@H](C)CO)C[C@@H]1C | · | -3 | · | · | · | ·
Cc1ccc(OCCCCNC2CCCC(C)C2C)c(C)c1 (stereo not given) | 60* | · | 13 | 7 | 0 | -1
COc1ccccc1NC(=O)Nc1ccc(F)c(F)c1 | 81* | 0 | 20 | 6 | -2 | 68*
CC(C)(C)c1ccc(NC(=O)COc2ccc(-n3ccnc3)cc2)cc1 | 107* | · | 10 | -8 | 1 | 94*
O=S(=O)(NCc1cccs1)c1ccc(Br)cc1 | -1 | -3 | 13 | 1 | -4 | ·
Cc1nc2ccccc2cc1OCc1ccc(Cl)cc1 | 96* | · | -8 | 89* | 5 | 104*
CC1(C)CCC(=O)N2CC[C@H]3C[C@H](OC(=O)Nc4ccc(Br)cc4)C[C@@H]1[C@H]32 | 69* | -1 | 11 | 3 | -11 | 87*
O=C(Nc1cccc(Cl)c1)NC1CC2CCC1C2 (stereo not given) | 55* | -2 | 8 | 17 | -2 | 84*
CS(=O)(=O)c1ccc(Sc2nc3ccccc3[nH]2)c([N+](=O)[O-])c1 | 10 | · | 14 | -7 | -5 | ·
CCOc1ccc(NC(=S)Nc2ccc(OC)cc2)cc1 | 3 | -1 | 6 | -9 | 6 | ·
Cc1cc(C)c(O)c(-c2cc(C(=O)Nc3ccc(S(=O)(=O)N4CCOCC4)cc3)[nH]n2)c1 | 93* | · | 9 | -6 | -10 | 64*
CC1CCN(S(=O)(=O)c2nnc(NC(=O)c3cccc([N+](=O)[O-])c3)s2)CC1 | 82* | · | -18 | 13 | 11 | 42*
CCCCCc1ccc(CC(=O)Nn2c(C)nc3ccccc3c2=O)cc1 | 72* | · | -3 | 0 | -8 | 68*
COc1ccc(COCC(O)CN2CCC(CN3C(=O)c4cccc5cccc(c45)C3=O)CC2)cc1OC (stereo not given) | 90* | · | -2 | -7 | -26 | 18 | MPTP abs DR=6.3*;MPTP cs DR=46*
CO/N=C/c1ccc(N2CCN(C(=O)c3ccc(Cl)cc3Cl)CC2)c([N+](=O)[O-])c1 | 78* | · | -13 | -7 | -1 | 60*
COc1cc(OC)c(OC)cc1CN1CCN(Cc2ccc(SC)cc2)CC1 | 2 | 0 | 10 | -3 | -8 | ·
O=C(Nc1ccc(F)c(F)c1)NC1CCCCC1 | 53* | · | 9 | -8 | 5 | 89*
COc1ccc(OC)c(NC(=O)CSc2ncnc3c2cnn3-c2ccccc2Cl)c1 | 84* | · | 4 | 9 | -4 | 82*
